Screening data deposited in PubChem BioAssay by National Center for Advancing Translational Sciences (NCATS).
D1 antagonist = Antagonist of Human D 1 Dopamine Receptor: qHTS; D(1A) dopamine receptor (Homo sapiens), P21728; HEK293 TREx D1 cells, calcium flux, dopamine EC80; hits give low values; activity change, negative = inhibition, % at 10 µM; hit rate 3.2% among 360,000; AID 504652, 2011; in the data active means activity change below about -30%; further: on the % scale 0 is the no-effect control and ±100 the full control effect
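Calcium flux readout: force-coupled, inducible Hek293 Trex D1 line, cells induced overnight at 30 C with tetracycline, dye-loaded 30–90 min at RT. Antagonism scored against EC80 dopamine challenge given 180 s after compound.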
D1 PAM = Potentiators of Human D1 Dopamine Receptor: qHTS; D(1A) dopamine receptor (Homo sapiens), P21728; HEK293 TREx D1 cells, calcium flux, dopamine EC20 potentiation; potentiation, % at 10 µM; hit rate 0.036% among 360,000; AID 504651, 2011; in the data active means potentiation above about 30%; further: 0% is about no effect
D1 ag = Allosteric Agonists of the Human D1 Dopamine Receptor: qHTS. D(1A) dopamine receptor (Homo sapiens), P21728. HEK293 T-REx D1 cells, calcium flux, agonist mode. activation, % at 2 µM. hit rate 1% among 360,000; in the data active means activation above about 30%; further: 0% is about no effect
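Agonism was scored from calcium flux recorded over 180 s (1 read/s) after pintool compound addition, following a 10-cycle baseline. Cells were inducible force-coupled HEK293 TREx D1, plated overnight at 30 C and loaded with no-wash calcium dye.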
Eya2 phos inh = qHTS Assay for Inhibitors of the Phosphatase Activity of Eya2. Potency, µM (top dose mostly 76.9 µM), without a hit: at the highest dose activity, negative = inhibition, actives largely listed as inhibitors. recombinant Eya2, OMFP fluorescence dephosphorylation (OMFP is methylfluorescein phosphate). hit rate 0.006% among 330,000. Protein phosphatase EYA2 (Homo sapiens), O00167; further: potency means the concentration at half of the fitted maximal effect; on the % scale 0 is the no-effect control and ±100 the full control effect
Target sequence (O00167 whole entry, looked up): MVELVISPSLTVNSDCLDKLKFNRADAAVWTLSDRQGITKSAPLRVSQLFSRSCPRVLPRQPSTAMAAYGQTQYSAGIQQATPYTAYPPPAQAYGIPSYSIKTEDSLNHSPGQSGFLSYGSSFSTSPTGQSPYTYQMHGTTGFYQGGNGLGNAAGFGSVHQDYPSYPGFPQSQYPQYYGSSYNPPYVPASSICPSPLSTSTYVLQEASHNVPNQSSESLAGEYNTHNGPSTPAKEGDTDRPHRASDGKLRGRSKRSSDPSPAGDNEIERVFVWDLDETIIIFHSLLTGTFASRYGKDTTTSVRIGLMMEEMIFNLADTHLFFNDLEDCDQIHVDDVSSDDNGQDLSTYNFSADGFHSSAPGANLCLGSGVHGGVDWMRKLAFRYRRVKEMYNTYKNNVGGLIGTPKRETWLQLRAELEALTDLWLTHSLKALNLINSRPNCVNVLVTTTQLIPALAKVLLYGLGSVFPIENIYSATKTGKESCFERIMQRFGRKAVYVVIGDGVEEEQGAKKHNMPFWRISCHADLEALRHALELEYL
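Eya2 protein (added as 0.2 uM solution) was preincubated with compound for 10 min at ambient temperature in 50 mM HEPES pH 7.5, 50 mM NaCl, 5 uM MgCl2, 0.05% BSA, 1 mM DTT. OMFP (added at 50 uM) then reacted 10 min; fluorescence read at 485/525 nm.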
USP2a inh = qHTS Assay for Inhibitors of Ubiquitin-specific Protease USP2a Using CHOP2 as the Reporter; Ubiquitin carboxyl-terminal hydrolase 2 (Homo sapiens), O75604; USP2 core, Ub-CHOP2 coupled fluorogenic reporter, 485/531; Potency, µM (doses to about 38.3 µM), for inactives: at the highest dose activity change, negative = inhibition, most hits filed as inhibitors; hit rate 0.01% among 330,000; AID 463254, 2010;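 further: potency means the concentration at half of the fitted maximal effect; plate controls were DMSO wells for no effect and full inhibition by NEM control for full effect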
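Deubiquitinase activity read as fluorescence (485/531 nm) after Ub-CHOP2 cleavage activates the enterokinase reporter on its substrate; USP2 core 10nM, Ub-CHOP2 and substrate 25nM each, 30min compound preincubation then 60min RT; data normalized to NEM, curves fitted.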
GALK inhibitor = qHTS Assay for Inhibitors of Human Galactokinase (GALK); P51570; Purified GALK, Kinase-Glo residual ATP luminescence; Potency, µM (top dose mostly 57.5 µM), for inactives: top-dose activity change, negative = inhibition, usual class: inhibitors; hit rate 0.007% among 270,000; AID 1868, 2009; further: potency means the concentration at half of the fitted maximal effect; on the % scale 0 is the no-effect control and ±100 the full control effect
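Quantitative HTS: GALK 5 nM, ATP 35 uM, galactose 100 uM, 1 h room temperature, then luciferase-based ATP detection.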
Active calls of the source: *; ? = inconclusive; · = no result shown; ! = not confirmed by another sample; [ ] = another dose, or the depositor's remark. Sampled rows, rich in hits. Any-hit rate of the full collection: about 3.9%. Unless noted, the call rests on the fitted dose curve; in most records, active means well fitted inhibition curve with a large enough effect; inconclusive means small, poorly fitted or top-dose-only effect, or effect the other way; inactive means flat fitted curve, though single readings scatter.

SMILES	D1 antagonist	D1 PAM	D1 ag	Eya2 phos inh	USP2a inh	GALK inhibitor
CC(=O)N(C(C)=O)N1C(=O)c2cccc3c(N4CCOCC4)ccc(c23)C1=O	-2	-3	31*	?	18%	12%
CC(C)c1ccc(NC(=S)NC2CCN(Cc3ccccc3)CC2)cc1	-27	-7	36*	-4%	3%	0%
Cc1ccc(-n2nc(-c3ccc(N)cc3)cc2N)cc1	-7	0	0	0%	-1%	-1%
CNc1cccccc1=S	-56*	1	0	-5%	?	0%
Cc1ccc(-c2nn3c(C)nnc3c3ccccc23)cc1S(=O)(=O)NCC(C)O (configuration not stated)	4	1	4	·	·	·
COCCOCCn1c(/C=C/c2ccccc2)nc2ccccc21	-1	1	0	-4%	2%	-8%
CC(=O)c1ccc(N2CCN(c3ncnc4c3c(-c3ccccc3)cn4-c3ccc(Cl)cc3)CC2)cc1	10	0	-2	·	·	·
CC(=O)c1cc2c(O)c(O)ccc2o1	12	0	5	-22%	-1%	0%
COc1ccccc1N1CCN(c2ncnc3c2cnn3-c2cccc(Cl)c2)CC1	-4	0	-1	·	·	·
CCOc1ccc(CNC(=O)C2CCN(S(=O)(=O)c3cn(C)cn3)CC2)cc1OC	-4	1	-1	·	·	·
COc1ccc(NC(=O)C2CCCN(CCCc3ccccc3)C2)cc1OCC(C)C (configuration not stated)	-3	-6	90*	-5%	-5%	6%
COc1cc(/C=C2\S/C(=N/S(=O)(=O)c3ccc(C)cc3)NC2=O)c([N+](=O)[O-])cc1OC	3	1	1	0%	1%	-8%
CCOC(=O)C1[C@H]2C(=O)N(C(C)c3ccc(OC)cc3)C[C@]23C=C[C@H]1O3 (some centres not stated)	-41*	2	0	-29%	0%	2%
CN(C)c1ccc(/C=C/C(=O)c2c(O)c3ccccc3oc2=O)cc1	-17	-4	156*	5%	10%	-2%
Cn1c(SCC(=O)NCc2cccs2)nnc1-c1cccs1	1	-6	1	·	·	1%
NC(=O)CC(NC(=O)c1cccc(Br)c1)c1ccc(NCC2CC2)c([N+](=O)[O-])c1 (configuration not stated)	-14	2	2	-4%	0%	·
CCC(C)Nc1nc2c(c(=O)n(C)c(=O)n2C)n1Cc1ccc(F)cc1 (configuration not stated)	-85*	-21	-1	7%	0%	0%
Cc1cc(C)c(C#N)c(SCc2nnc(-c3ccccc3[N+](=O)[O-])o2)n1	-4	4	38*	8%	4%	3%
O=C(NCCc1ccccc1)c1cnc(Cl)c(Cl)c1	6	4	0	11%	3%	5%
CN1CCN(C(=O)CSc2ccc(C(F)(F)F)cc2[N+](=O)[O-])CC1	-65*	-10	4	6%	3%	3%
O=C(CSc1nccc(=O)[nH]1)NCc1ccc2c(c1)OCO2	-35*	2	2	-1%	1%	5%
CCCCOc1cccc(C(=O)Nc2ccc(N3CCN(CC)CC3)cc2)c1	-51*	-8	7	5%	1%	-1%
Cc1ccc(C(=O)CSc2nc3ccccc3c(=O)[nH]2)cc1	-30*	-2	0	-3%	-5%	0%
COc1ccccc1NC(=O)CN1C(=O)CCSc2ccccc21	11	-1	2	·	·	·
COc1ccc(C(=O)C(OC(=O)c2ccccc2Cl)c2ccccc2)cc1 (configuration not stated)	-33*	-8	11	4%	2%	-5%
SMILES	D1 antagonist	D1 PAM	D1 ag	Eya2 phos inh	USP2a inh	GALK inhibitor
COc1ccc(NC(=O)c2ccc(NC(=O)CSc3nc(N)cc(=O)[nH]3)cc2)cc1	-45*	-2	2	3%	0%	·
COc1ccccc1NC(=O)c1cc2c(=O)n(Cc3cccs3)ccc2nc1C	-40*	-4	0	·	·	·
Cn1c(C(=O)NCc2ccccc2)cc2oc3ccccc3c21	-3	-8	1	-10%	-5%	-2%
Nc1nonc1-n1nnc(C(=O)N/N=C/c2ccc(Br)cc2)c1-c1ccc2c(c1)OCO2	59	6	47*	-5%	-2%	-5%
COC(=O)c1cccc(CN2C(=O)SC(Nc3ccc(Cl)cc3)C2=O)c1 (configuration not stated)	-32*	-6	1	·	·	·
COc1cc(Cl)ccc1OCc1cc(C(=O)N2C[C@]3(C)C[C@H]2CC(C)(C)C3)no1	16	8	38*	-18%	-9%	6%
O=S(=O)([O-])CCC[n+]1c(/C=C\Nc2ccccc2)oc2ccc(-c3ccccc3)cc21	-3	-1	123*	?	?	1%
CCCc1nn(-c2cc(Cl)ccc2OC)c2c1C(=O)CCC2	-46*	2	4	1%	3%	1%
CCCc1nc2ccccc2n1CC(O)COc1ccc(C(=O)OC)cc1 (configuration not stated)	-20	-7	4	·	·	·
CCc1nn(C(C)C(=O)N2CCN(c3cccc(C(F)(F)F)c3)CC2)c(=O)c2cc3occc3n12 (configuration not stated)	4	-5	1	·	·	·
O=C(O)/C=C/c1cc(F)c(S(=O)(=O)N2CCN(S(=O)(=O)c3ccc4c(c3)OCCO4)CC2)cc1F	-1	-8	-1	·	·	·
O=C(C1=C[C@@H](c2ccc(Br)cc2)C[C@@H](OCCCCO)O1)N1CCN(Cc2ccc3c(c2)OCO3)CC1	-28	-2	24	4%	-1%	-1%
COc1ccccc1NS(=O)(=O)c1cc([N+](=O)[O-])ccc1N/N=C/c1c[nH]c2ccccc12	-4	-7	61*	-8%	-14%	-3%
Cc1ccc(OCc2cc(C(=O)NCC(C)c3ccccc3)no2)cc1C (configuration not stated)	-31*	-9	9	-2%	-5%	-2%
Cc1ccc2[nH]c3c(=O)n(CC(=O)Nc4ccc(Br)cc4C)ncc3c2c1	15	1	0	·	·	·
COc1ccccc1N1CCN(C(=O)c2c(C)oc3ncn(C)c(=O)c23)CC1	-35*	-6	1	·	·	·
CC1(c2ccc(OC(F)F)cc2)NC(=O)N(CC(=O)Nc2ccc3[nH]c(=O)[nH]c3c2)C1=O (configuration not stated)	5	-3	2	-13%	1%	·
O=C(CN1C(=O)C2(SCC(=O)N2c2ccc(Cl)cc2)c2ccccc21)NCCc1ccccc1 (configuration not stated)	6	0	2	·	·	·
